# High-throughput results deposited in PubChem by National Center for Advancing Translational Sciences (NCATS).
# This is a sample that favours compounds with a hit; in the whole collection about 21% have one here.
# HCMV antiviral – qHTS Assay for inhibitors of the human cytomegalovirus (HCMV) | HFF cells, HCMV-luciferase reporter, 72 h; hits give low values | activity change, negative = inhibition, % at 57.5 µM | 410,000 tested, 4.5% active; in the data active = activity change below about -60%; inconclusive = no clear call, values can overlap the other calls; inactive = above about -39%; note: % is set by controls: 0 for no effect and ±100 for the full control effect
#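 Luciferase read-out from HCMV-luciferase-infected HFFs (MOI 1 PFU/cell) 72 h post infection at 37C; compounds added after 16 h cell attachment; activity normalized between buffer-only basal and Salinomycin (10uM) inhibitor controls.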
# HCV inh – qHTS Assay for Inhibitors of Hepatitis C Virus (HCV) | 340,000 tested, 3.4% active | Huh7.5.1 HCVcc-Cre infection, luciferase reporter, 44 h | AID 651820, 2012 | Potency, µM (series often up to 41.8 µM), without a hit: top-dose activity change, negative = inhibition, hits mostly inhibitors; note: potency is the fitted concentration of half-maximal effect; % is set by controls: 0 for no effect and ±100 for the full control effect
#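 Infectious HCVcc-Cre (~0.5 moi) was added to cells just after compound, with cells seeded 4 h earlier at 1,000 per well. Luciferase activity after 44 h culture reported infection; substrate was incubated 15 min at room temperature before reading.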
# Pf growth 96h – Primary qHTS for delayed death inhibitors of the malarial parasite plastid, 96 hour incubation; 320,000 tested, 6.9% active; Potency, µM (series often up to 28.7 µM), inactives show at the top dose activity change, negative = inhibition, most hits filed as inhibitors; P. falciparum luciferase reporter growth, 96 h; note: potency is the fitted concentration of half-maximal effect; % is set by controls: 0 for no effect and ±100 for the full control effect
#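 Cell-based qHTS: luciferase-tagged P. falciparum in erythrocytes (2% hematocrit, 0.05% parasitemia final) incubated with compounds for 96 hours, 37 C, 5% CO2; luciferase detection reagent then added and luminescence measured.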
# CHX counter – Cycloheximide Counterscreen for Small Molecule Inhibitors of Shiga Toxin; cell reporter, cycloheximide protein synthesis inhibition counterscreen; max response, %; 300,000 tested, 12% active; AID 2314, 2010; in the data active = max response mostly above about 13%, no sharp cut-off; inactive = mostly below about 14%; note: read at 38.3 µM for the half of the compounds with a filed dose; 0% is about no effect
# Shiga inhibitor – A qHTS for Small Molecule Inhibitors of Shiga Toxin; Vero cells, Shiga toxin protein synthesis inhibition reporter; inhibition, % at 38.7 µM; 290,000 tested, 9.2% active; in the data active = inhibition mostly above about 28%, no sharp cut-off; inactive = mostly below about 43%; note: 0% is about no effect
# Pf growth 48h – Primary qHTS for delayed death inhibitors of the malarial parasite plastid, 48 hour incubation | P. falciparum luciferase growth in erythrocytes, 48 h | Potency, µM (titrated, usually from 28.7 µM), without a hit: top-dose activity change, negative = inhibition, most hits filed as inhibitors | 310,000 tested, 5.9% active; note: potency is the fitted concentration of half-maximal effect; % is set by controls: 0 for no effect and ±100 for the full control effect
#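 Read-out is firefly luciferase luminescence from an integrated reporter in P. falciparum, so falling signal marks reduced parasite growth. Infected erythrocytes were at 2% hematocrit and 0.1% parasitemia (final) in Albumax-supplemented RPMI 1640.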
# The depositor's hits bear a star; i = inactive; ? = inconclusive; . = not tested or not shown; [ ] = dose if it differs, or a comment. Unless noted, calls come from the whole dose curve; as a rule, active = well fitted inhibition curve with a large enough effect; inconclusive = small, poorly fitted or top-dose-only effect, or another doubt; inactive = no such curve, though single readings can be large or run the other way.
SMILES,HCMV antiviral,HCV inh,Pf growth 96h,CHX counter,Shiga inhibitor,Pf growth 48h
O=C(Nc1ccccc1Cl)N(Cc1nc2ccccc2c(=O)[nH]1)Cc1cccs1,?,47.0%,?,1.6,-4.8,?
COc1ccc(C(=O)NC(c2ccccc2Cl)c2cc(Cl)c3cccnc3c2O)cc1 (stereo not drawn),-98.0*,.,.,-1.8,-1.9,.
CC(=O)c1ccc(S(=O)(=O)N(C)CC(=O)NCC2CCCCC2)cc1,9.5,5.5%,7.0%,10.7,53.4*,91.8%
CCc1ccc(N=C2NC(=O)/C(=C/c3cc(OC)c(OC)c(OC)c3)S2)cc1,-37.5,?,?,1.1,-1.4,-3.1%
Cc1n[nH]c(=S)n(/N=C/c2cccc([N+](=O)[O-])c2)c1=O,39.0,0.2%,?,-0.4,-11.7,1.65µM*
Cc1c(/C=N/NC(=O)c2ccc(Br)o2)cnn1C,7.8,10.8%,0.0%,38.5*,57.2*,74.3%
O=C(NCc1ccccc1)c1ccc(F)c(F)c1,52.1,25.4%,17.4%,8.4,-5.1,4.5%
CC(C)c1ccc(OCc2ccc(C(=O)N3CCN(c4ccccn4)CC3)cc2)cc1,-24.9,5.01µM*,-25.1%,30.3*,170.3,?
COc1cc(C(=O)NC(C)c2ccc3ccccc3c2)cc(Cl)c1O (stereo not drawn),-15.3,-5.5%,?,1.4,-0.7,0.5%
O=C(NCCc1ccccc1)C1=CCN(S(=O)(=O)c2ccccc2)CC1,-19.9,14.4%,22.5%,29.7*,34.6,3.8%
COc1ccc2nc(/C=N/NC(=O)CCNC(=O)OC(C)(C)C)ccc2c1,37.6,-8.5%,-3.9%,35.3*,62.1*,?
CCN(CC)c1ccc(NC(=O)COc2ccccc2C#N)cc1S(=O)(=O)Nc1ccccc1OC,-12.9,?,9.28µM*,-3.3,17.1,1.65µM*
O=C1Cc2cc(S(=O)(=O)N3CCN(c4ccc(C(=O)O)cc4)CC3)ccc2N1,-9.8,.,.,.,.,.
N/C(=N\c1nc2ccccc2o1)NC(=O)c1ccccc1NC(=O)c1ccccc1,20.3,2.1%,10.3%,12.1,-3.9,?
CS(=O)(=O)c1nc(S(=O)(=O)c2ccc(Cl)cc2)c(N2CCCCC2)s1,?,-10.8%,6.3%,-5.5,-12.6,?
COc1cc2cc(CN(Cc3cccs3)C(=S)Nc3ccc(C)cc3)c(=O)[nH]c2cc1OC,-69.2*,-32.0%,-10.3%,1.4,7.7,?
O=C1CN(C(=O)Cn2ncc(Cl)c(Cl)c2=O)c2ccccc2N1,-94.9*,5.62µM*,?,-11.8,-36.6,-4.7%
COc1cccc(NC(=O)c2ccc(S(=O)(=O)NCc3cccnc3)cc2)c1,-60.5*,10µM*,2.6%,-2.9,1.8,13.0%
CCOc1ccc(NC(=S)Nc2ccc(OC(F)(F)F)cc2)cc1,-18.6,-3.6%,?,-0.6,0.2,10.2%
CCCCCCn1c(CN2CCN(Cc3ccccc3)CC2)nc2c1c(=O)n(C)c(=O)n2C,8.4,?,-14.5%,-2.7,-10.2,?
N#C/C(=C/c1ccc([N+](=O)[O-])cc1)C(N)=O,2.5,12.9%,8.1%,-2.8,-9.0,0.0%
COc1cc(OC)c(NC(=O)c2c(C)oc3ncnc(N4CCCCC4)c23)cc1Cl,-7.1,.,.,.,.,.
Cc1ccc(S(=O)(=O)N(C)C)cc1NC(=O)c1cc(C(C)(C)C)nn1Cc1ccccc1,-25.2,5.62µM*,7.38µM*,4.5,-1.7,?
O=C(CSc1nc2ccc(Nc3nc(N4CCOCC4)nc(N4CCOCC4)n3)cc2s1)N1CCOCC1,-28.5,0.7%,-7.4%,-2.4,-9.0,-1.1%
COCCOC(=O)C1=C(C)OC(N)=C(C#N)C1c1ccc2c(c1)OCO2 (stereo not drawn),33.6,13.4%,.,5.7,-8.1,-12.5%
SMILES,HCMV antiviral,HCV inh,Pf growth 96h,CHX counter,Shiga inhibitor,Pf growth 48h
O=C(COC(=O)c1ccc(Cl)cc1)NCC1CCCCC1,-19.9,11.1%,.,.,.,.
O=C(Nc1ccccc1C(=O)NCCc1ccccc1)c1cnccn1,27.5,-15.7%,81.7%,19.4*,46.6,42.7%
CCOC(=O)[C@]12CCCC=C1N(CCc1ccc(OC)c(OC)c1)C(=O)[C@H](CC(=O)NCCCCc1ccccc1)C2,60.7,.,.,.,.,.
Cc1cc(C)c(C)c(S(=O)(=O)N2CCN(c3ccccn3)CC2)c1C,-38.8,?,-2.1%,-2.5,-1.0,-2.8%
COc1ccc(NC(=O)CCS(=O)(=O)c2ccc(Cl)cc2)cc1,13.9,?,-0.1%,5.4,27.5,6.8%
COc1ccc(NC(=O)c2cc3cc(C)ccc3[nH]2)cc1,28.0,.,.,.,.,.
Cc1cccc(OCc2nc(C#N)c(N3CC(C)CC(C)C3)o2)c1 (stereo not drawn),-27.1,?,13.1µM*,-5.5,-3.0,.
CN(Cc1ccccc1)C(=O)COC(=O)Cc1ccc(Cl)cc1,-0.1,-2.2%,.,.,.,.
CCC(=O)c1ccc(N2CCCC2)c(F)c1,22.6,-9.2%,-85.3%,28.2*,47.6*,62.1%
COc1cccc2c(=O)cc(C)n(CC(=O)Nc3cccc(C)c3)c12,?,8.91µM*,-21.8%,-6.0,-17.5,?
COc1ccccc1CCNC(=O)Cn1ccc2cc(S(=O)(=O)N3CCCCC3)ccc21,-8.2,.,.,.,.,.
O=C(Nc1nc(-c2ccc3c(c2)OCCO3)cs1)C1CCCC1,-15.6,?,223.6%,48.9*,148.9*,i
COC(=O)c1cc(NC(=O)c2cc3sccc3n2Cc2ccc(Cl)cc2)cc(C(=O)OC)c1,8.1,.,.,.,.,.
NS(=O)(=O)c1ccc(-c2ccc(/C=N/NC(=O)c3ccccc3O)o2)cc1,0.0,15.1%,17.8%,8.3,31.6,?
COc1cccc(-c2cc(C(=O)Nc3c(C)nn(Cc4ccccc4)c3C)no2)c1,?,10µM*,?,7.1,8.6,?
C=CCNC(=S)NC1CC(C)(C)NC(C)(C)C1,5.4,2.0%,10.4µM*,-2.9,-6.5,10.4%
Cc1ccc(Cn2nnc3c(=O)[nH]c(C4CCN(S(=O)(=O)c5ccc(C)cc5)CC4)nc32)cc1,33.8,15.1%,-12.5%,-0.6,-5.2,.
O=S(=O)(c1ccc(Oc2ccc(Cl)cc2)nc1)N1CCOCC1,1.9,0.0%,35.6%,.,.,2.3%
CC1(C)Cc2nc(N3CCCC3)c(C#N)cc2CO1,34.0,12.0%,?,-1.9,-7.4,6.2%
O=C(CN1C(=O)CCSc2ccc(S(=O)(=O)N3CCCC3)cc21)NCc1ccccc1Cl,-38.4,-22.5%,?,-2.2,-4.8,-13.0%
COC(=O)c1ccccc1NC(=O)CSc1nc(Nc2ccccc2)nc(N2CCOCC2)n1,-25.2,?,-9.6%,4.1,14.5,9.28µM*
COc1cc2c(ccc3cc(OC)c(OC)c(O)c32)cc1O,-104.8*,?,3.9%,-4.6,4.0,?
Cc1ccc(OCc2cc(C(=O)N(C)CCc3ccccn3)no2)cn1,-62.9*,-5.5%,1.6%,9.2,-1.0,1.3%
